63 compounds from PubChem BioAssay AID1578 (Sanford-Burnham Center for Chemical Genomics, 2009) can be followed below.

The campaign covered roughly 290,000 compounds. About 3,000 (1%) were called active. For the sample, actives were picked, then their nearest neighbours and some compounds at random. A number with no mark means an inactive call. Rule as the data show it: active = inhibition mostly above about 36% (no sharp cut-off); inactive = mostly below about 34%.

This experiment can be described thus: inhibition of NOD1-driven NF-kB reporter – cell-based, luminescence, uHTS, primary screen (AID 1578).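 Also: HEK-293T reporter cells stimulated with the NOD1 agonist gamma-tri-DAP.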 As to conditions: NOD1-driven NF-kB luciferase reporter cells, at 4 µM, active compounds read high. A general note: A reporter such as luciferase makes a cellular process visible.
The term inhibition denotes the drop in the measured response relative to a control, in per cent. Regarding `CC1CCCC(C)N1C(=O)c1cc(-c2cccs2)on1` (stereo not drawn), the inhibition was -28.6%.
Turning to `Oc1nc(Nc2ccccc2)sc1/C=C1\C=Nc2ccccc21`, the inhibition was -13.5%.
As to `COc1ccccc1N(C(=O)c1snc(C(N)=O)c1N)C(C(=O)NC1CCCC1)c1ccc(N(C)C)cc1` (stereo not drawn), the inhibition was -3%.
In the case of `Cc1cc(NC(=O)CN(C)CCOc2ccccc2)ccc1Br`, the inhibition was 7.6%.
In the case of `Cc1cc(Cl)ccc1OCC(=O)NCCCCc1ccccc1` it was -5.1%; in that of `COc1cc2ncnc(NCc3ccco3)c2cc1OC`, -1.4%.
In the case of `Nc1nc(Cl)nc(N(c2ccccc2)c2ccccc2)n1`, the inhibition was -8.3%.
In the case of `CCOC(=O)c1c(C)[nH]c(C(=O)CSc2nc(C)cc(C)n2)c1C`, the inhibition was -15.5%.
As for `C(=N\Nc1ccccn1)/c1ccc2c(c1)OCCO2`, the figure is -30.1%; as for `Cc1ccc(C)n1-n1c(C)nc2sc(-c3ccccc3)cc2c1=O`, -14.6%.
In the case of `COC(=O)c1ccc(CNC(=O)N2CCN(S(=O)(=O)c3ccc(C)cc3)CC2)cc1`, the inhibition was -19.3%.
In the case of `COc1ccc(N=C2SC(C(=O)Nc3ccc(OC)cc3)CC(=O)N2CCN2CCOCC2)cc1` (stereo not drawn) it was -18.8%; in that of `Cc1ccc(C(=O)C(C)N2C(=O)NC(C)(c3ccccc3)C2=O)cc1` (stereo not drawn), -36.5%; in that of `COc1ccc(/C=N\NC(=O)c2ccccc2F)cc1COc1ccc(F)cc1F`, 31.2%.
As for `Cn1ccnc1SCC(=O)c1ccc([N+](=O)[O-])cc1`, the figure is -21.2%; as for `Cc1[nH]c2ccccc2c1C(=O)/C=C\c1ccccc1Cl`, -16.5%.
In the case of `O=C(CCC(=O)N1CCSc2ccccc21)NCc1cccc(Br)c1`, the inhibition was -27.1%.
Consider `CC(C)(C)n1nc2c(c1NC(=O)c1cc(Cl)ccc1[N+](=O)[O-])CS(=O)(=O)C2`, for which the inhibition was 19.5%.
`COc1ccc(CCn2c(C)cc(C(=O)CSc3nnnn3-c3ccccc3)c2C)cc1OC`: the inhibition was -55.4%.
On to `N#C/C(C(N)=O)=c1/ccc2c(c1)N1C3=C(CCCC3)CC3CCCCC31N=2` (stereo not drawn), for which the inhibition is 86.2% (active).
Take `CCCCCCC(C)NC(=S)Nc1cc(S(=O)(=O)N(C)C)ccc1C` (stereo not drawn): the inhibition is -10.2%.
As for `N#C/C(=C(/O)COC(=O)c1ccccc1O)c1nc2ccccc2s1`, the figure is 16.3%; as for `NC(=O)N/N=C/c1c(O)ccc2oc3c(c12)CCCC3`, -15.5%.
As for `Cc1ccc(C(=O)Nc2ccc(CC(=O)O)cc2)o1`, the figure is -4.8%; as for `CC(C)Nc1nnc(SCC(=O)Nc2ccc(F)cc2)s1`, -8.4%.
With `CCCCNS(=O)(=O)c1ccc2nc(SCC(=O)c3ccc(C#N)cc3)[nH]c2c1`, the inhibition was -14.8%.
Regarding `C/C(=N\N=C(/N)SC1CC(=O)N(c2ccc(Cl)cc2)C1=O)c1cccs1` (stereo not drawn), the inhibition was -4.8%.
Consider `COc1ccc(CN(C)S(=O)(=O)c2nnc(NC(=O)c3cccc(OC)c3)s2)cc1`, for which the inhibition was 7.1%.
Consider `C/C(COc1ccccc1)=N\NC(=O)c1nnn(-c2nonc2N)c1CSc1ccccc1`, for which the inhibition was -2.2%.
Turning to `O=C(CCC(=O)OCC(=O)c1ccc(Br)cc1)NC1CCCCC1`, the inhibition was -4.2%.
Regarding `Cn1c(SCC(=O)NCCc2ccccc2)nnc1-c1ccncc1`, the inhibition was -5.8%.
With `CCCCc1nc2sc3c(SCCN(C)C)ncnc3c2c2c1CCC2`, the inhibition is -4.1%.
On to `Cc1cc(Cl)ccc1NC(=O)CCCN1C(=O)CCC1=O`, for which the inhibition was 1.3%.
As for `CC(C)c1cc(C(=O)N/N=C/c2c[nH]c3ccccc23)n[nH]1`, the figure is -15.2%; as for `COc1ccc(C(=O)/C=C/c2ccc(OCc3ccccc3)cc2)cc1CSCC(=O)O`, 0.4%.
On to `CCCCc1nn2c(N)c(/C=C3\C=Nc4ccccc43)c(=O)nc2s1`, for which the inhibition was 79.1% (active).
Consider `O=C(CC1C(=O)NCCN1Cc1ccc(-c2ccccc2)cc1)NCCCn1ccnc1` (stereo not drawn), for which the inhibition is -4.4%.
For the compound `CCN=C1NN=C(c2cc(C)n(CCc3ccccc3)c2C)CS1`, the inhibition is -15%.
For the compound `Cc1cc(NC(=O)CSc2nc3ccccc3c(=O)n2Cc2ccccc2)no1`, the inhibition is 5%.
As for `CCN(CC)S(=O)(=O)c1ccc(S(=O)(=O)N2CCN(C(=O)c3ccco3)CC2)cc1`, the figure is -3.5%; as for `Cc1ccc(-n2cc(C(=O)O)c(=O)cc2C)c(C)c1`, -25.8%; as for `CC(=O)C1=C(c2ccc(Br)cc2)C(=O)c2ccccc2C1=O`, 98.1% (active).
As for `Cc1ccc2nc(-c3ccccn3)cc(C(=O)NCCc3ccc(F)cc3)c2c1`, the figure is -8.3%.
Regarding `Cc1cccc(NC(=S)NC(=O)c2oc3ccccc3c2C)n1`, the inhibition was -35.5%.
Turning to `COc1ccccc1COC(=O)Nc1c(C)nn(C)c1Cl`, the inhibition is 10.8%.
For the compound `O=C(NC1CCCN(Cc2ccc(Cl)cc2)C1)c1c(F)cccc1F` (stereo not drawn), the inhibition was -4.9%.
`COc1ccc(CCNC(=O)CC2SC(=NCCC(C)C)NC2=O)cc1OC` (stereo not drawn): the inhibition is -12.2%.
For `CCN(CC(=O)Nc1ccc2c(c1)OCCO2)S(=O)(=O)c1ccccc1`, the inhibition was -42.6%.
As for `CC1CCCN(c2ncnc3c2cnn3-c2ccc(Cl)cc2)C1` (stereo not drawn), the inhibition is 73.3% (active).
As for `COC(=O)c1sc(NC(=S)NC(=O)c2cccc(Br)c2)nc1C`, the figure is 25.2%; as for `Cc1nnc2n(c1=O)C(CS(=O)(=O)c1ccccc1)CS2` (stereo not drawn), 9.4%.
Take `CC(C)(C)c1ccc(N/N=C(\C#N)S(=O)(=O)C(C)(C)C)cc1`: the inhibition was 41% (active).
Take `O=C(N/N=C/C(Br)=C/c1ccccc1)c1cccnc1`: the inhibition is 10.1%.
For `CC(=O)N(C)c1cccc(-c2ccc3nnc(C)n3n2)c1`, the inhibition is -5.9%.
In the case of `Cc1ccc2c(c1)C1CN(C)CCC1N2C(=S)Nc1ccc(Cl)cc1Cl` (stereo not drawn), the inhibition is 13%.
For the compound `O=[N+]([O-])c1ccc(C2Nc3cccc4cccc(c34)N2)cc1`, the inhibition was 25.1%.
For `COC(=O)c1c(-c2ccccc2)csc1NC1=NS(=O)(=O)c2ccccc21`, the inhibition is 82.4% (active).
Regarding `O=C(CN1CC(c2ccccc2)CC1=O)Nc1ccc2c(c1)OCO2` (stereo not drawn), the inhibition was -14%.
As for `CCCc1nnc(SCC(=O)O)n1CC`, the figure is -9.2%; as for `CCOC(=O)c1ccc(N/N=C/c2cc(Br)cc([N+](=O)[O-])c2O)cc1`, 97.2% (active); as for `COc1cc(OC)cc(-c2nnc(SCC(=O)N(Cc3ccccc3)C(C)(C)C)o2)c1`, 14.6%.
Consider `O=c1c2ccccc2cnn1-c1nc2ccccc2[nH]1`, for which the inhibition is 99.7% (active).
In the case of `C=CCN(Cc1cc(OC)ccc1OC)S(=O)(=O)N(C)C` it was 3.4%.
